PubChem BioAssay (EPA / NIEHS)
Results filed as inconclusive are left out. Active and inactive are the calls of the source. How the source made its calls, unless noted: active means hit-call score of the fitted dose curve at least 0.9, where 1 is the maximum; inactive means score below 0.9.

What was measured:
[1] = read-out: Interleukin 6 (IL6), IL6 (gene 3569); test: BSK_BT_xIL6: BioMAP Diversity Plus: BT Assay for Interleukin 6 (IL6) Biomarker Activity (AID 2284228); conditions: primary human B cells with PBMC
Method in brief: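 Human B cell plus PBMC co-culture exposed to test chemical for 24 h; secreted IL-6 quantified by Luminex xMAP bead assay. Activity fitted in the positive direction against DMSO as negative control and baseline.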

[2] = read-out: Interleukin 17A (IL17A), IL17A (gene 3605); test: BSK_BT_xIL17A: BioMAP Diversity Plus: BT Assay for Interleukin 17A (IL17A) Biomarker Activity (AID 2284229); conditions: primary human B cells with PBMC
Method in brief: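 B cells co-cultured with PBMC were exposed to test chemicals, and secreted IL-17A was quantified 24 h after dosing by Luminex xMAP bead immunoassay. Activity was fitted in the gain direction against DMSO as baseline.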

[3] = read-out: Tumor necrosis factor (Homo sapiens) (UniProt P01375); test: BSK_BT_xTNFa: BioMAP Diversity Plus: BT Assay for Tumor necrosis factor alpha (TNF-alpha) Biomarker Activity (AID 2284230); conditions: primary human B cells with PBMC
Method in brief: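 B cells with PBMC in co-culture, dosed and sampled at 24 h; secreted TNF-alpha measured by Luminex xMAP bead assay. Activity fitted in the gain direction against DMSO as negative control and baseline.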

[4] = read-out: Vascular cell adhesion molecule 1 (VCAM1), VCAM1 (gene 7412); test: BSK_MyoF_VCAM1: BioMAP Diversity Plus: MyoF Assay for Vascular cell adhesion molecule 1 (VCAM1) Biomarker Activity (AID 2284231); conditions: primary human lung fibroblasts
Method in brief: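 Primary human lung fibroblasts were dosed with test chemical for 24 h, then cell-surface VCAM-1 was measured by ELISA. Activity was fitted in the positive direction against DMSO as negative control and baseline.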

[5] = read-out: Collagen I, COL1A1 (gene 1277); test: BSK_MyoF_CollagenI: BioMAP Diversity Plus: MyoF Assay for Collagen I Biomarker Activity (AID 2284238); conditions: primary human lung fibroblasts
Method in brief: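 Human lung fibroblasts were exposed to test chemical for 24 h, then Collagen I was quantified by ELISA. Activity was fitted in the increasing direction against DMSO as the negative control and baseline.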

[6] = read-out: Interleukin 17F (IL17F), IL17F (gene 112744); test: BSK_BT_xIL17F: BioMAP Diversity Plus: BT Assay for Interleukin 17F (IL17F) Biomarker Activity (AID 2284243); conditions: primary human B cells with PBMC
Method in brief: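 B cell/PBMC co-culture (human primary), 24 h compound exposure; sIL-17F by Luminex xMAP; gain-of-signal fit vs DMSO baseline.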

[7] = read-out: Actin alpha 1 (ACTA1), ACTA1 (gene 58); test: BSK_MyoF_ACTA1: BioMAP Diversity Plus: MyoF Assay for Actin alpha 1 (ACTA1) Biomarker Activity (AID 2284244); conditions: primary human lung fibroblasts
Method in brief: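 Measured by ELISA: alpha-smooth muscle actin in human primary lung fibroblasts 24 h after dosing, with DMSO as baseline and upward signal change as the fitted direction.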

[8] = read-out: Interleukin 2 (IL2), IL2 (gene 3558); test: BSK_BT_xIL2: BioMAP Diversity Plus: BT Assay for Interleukin 2 (IL2) Biomarker Activity (AID 2284245); conditions: primary human B cells with PBMC
Method in brief: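 Secreted interleukin-2 from human B cell/PBMC co-cultures, measured 24 h post-dosing by Luminex multiplex immunoassay. Upward-direction curve fitting against DMSO baseline.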

[9] = TAMU_HCS_1.5hr_SingleDonor1434_Cytotoxicity: Cytotoxicity Assessment using High-content Screening (HCS) Fluorescent Imaging for the Texas A&M University (TAMU) 1.5-hr Human Induced Pluripotent Stem Cell (iPSC)-derived Cardiotoxicity Assay (AID 2284234; active means hit-call score of the fitted dose curve at least 0.9, where 1 is the maximum)
Method in brief: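 Human iPSC-derived cardiomyocytes dosed at 0.2, 1, 10, 100 uM final (0.5% DMSO) for 90 min at 37 C. Hoechst 33342-stained nuclei counted by 10x high-content imaging; POD is EC10, a 10% drop in total cell count versus DMSO.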

[10] = CCTE_Mundy_HCI_hNP1_Casp3_7: CCTE's Caspase-Glo 3/7 Assay in human neuroprogenitor cells for Apoptosis, Mundy Lab (AID 2284240)
Method in brief: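 Apoptosis is scored by activated caspase-3/7 luminescence in WA09-derived neural progenitor cells, measured 26.5 h after chemical dosing. Values represent gain of signal relative to DMSO vehicle.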

[11] = CCTE_Mundy_HCI_hNP1_CellTiter: CCTE's Cell Titer-Glo 2 Assay in human neuroprogenitor cells for Viability, Mundy Lab (AID 2284241; active means hit-call score of the fitted dose curve at least 0.9, where 1 is the maximum)
Method in brief: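 Human neural progenitor cells (hNP1, WA09-derived) were plated on poly-L-ornithine/laminin and grown 40 to 44 hours at 37 °C, 5% CO2 before chemical addition. Twenty-four hours later, ATP was measured by CellTiter-Glo luminescence; loss of signal versus DMSO indicates reduced viability.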

[12] = read-out: Monokine induced gamma interferon (MIG), CXCL9 (gene 4283); test: BSK_KF3CT_MIG: BioMAP Diversity Plus: KF3CT Assay for Monokine induced gamma interferon (MIG) Biomarker Activity (AID 2284248); conditions: primary human keratinocytes with fibroblasts
Method in brief: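 Human keratinocyte plus foreskin fibroblast primary co-culture dosed with test chemical for 24 h; MIG level measured by ELISA and fitted in the positive direction against DMSO as baseline.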

[13] = read-out: Vascular cell adhesion molecule 1 (VCAM1), VCAM1 (gene 7412); test: BSK_BF4T_VCAM1: BioMAP Diversity Plus: BF4T Assay for Vascular cell adhesion molecule 1 (VCAM1) Biomarker Activity (AID 2284249); conditions: primary human bronchial epithelial cells with fibroblasts
Method in brief: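 Human bronchial epithelial cell and dermal fibroblast co-culture exposed 24 h. VCAM-1 measured by ELISA; parallel SRB total-protein staining for cytotoxicity. Fitted in positive direction relative to DMSO.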

[14] = read-out: Collagen I, COL1A1 (gene 1277); test: BSK_hDFCGF_CollagenI: BioMAP Diversity Plus: hDFCGF Assay for Collagen I Biomarker Activity (AID 2284250); conditions: primary human foreskin fibroblasts
Method in brief: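 Cells were primary human foreskin fibroblasts treated for 24 h. Collagen I levels were then determined by ELISA and compared against DMSO controls.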

Measured: AC50

Sequence of Tumor necrosis factor (Homo sapiens) (P01375 whole entry, looked up): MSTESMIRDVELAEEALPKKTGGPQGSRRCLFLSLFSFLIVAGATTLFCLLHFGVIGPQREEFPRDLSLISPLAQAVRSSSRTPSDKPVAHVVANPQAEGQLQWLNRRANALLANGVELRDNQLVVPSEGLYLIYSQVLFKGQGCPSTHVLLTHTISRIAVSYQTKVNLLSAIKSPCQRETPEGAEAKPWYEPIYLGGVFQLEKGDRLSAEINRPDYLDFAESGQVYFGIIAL

CC(=O)C(Cl)C(=O)N(C)C (stereo unspecified)
active: [1] 27.9 µM | [3] 29.6 µM | [6] 28.8 µM | [8] 34.4 µM
inactive: [2] | [4] | [5] | [7]

CC(C)c1ccc(CO)cc1
inactive: [1] | [2] | [3] | [4] | [5] | [6] | [7] | [8]

COP(=S)(OC)Oc1ccc(S(=O)(=O)N(C)C)cc1
inactive: [1] | [2] | [3] | [4] | [5] | [6] | [7] | [8]

O=[N+]([O-])c1ccc2c3c(cccc13)CC2
inactive: [2] | [3] | [4] | [5] | [6] | [7] | [8]
active: [1] 20 µM

CCOP(=S)(OCC)SCCS(=O)(=O)CC
active: [8] 23.9 µM
inactive: [1] | [2] | [3] | [4] | [5] | [6] | [7]

CCOP(=S)(OCC)Oc1ccc(S(C)=O)cc1 (stereo unspecified)
inactive: [1] | [2] | [3] | [4] | [5] | [6] | [7] | [8]

Oc1c(I)cc(I)cc1I
active: [4] 8.17 µM | [5] 9.61 µM | [7] 20 µM
inactive: [1] | [2] | [3] | [6] | [8]

CC(C)CCCCCCOC(=O)c1ccccc1C(=O)OCCCCCCC(C)C
inactive: [1] | [2] | [3] | [4] | [5] | [6] | [7] | [8]

Nc1cccc2ccccc12
inactive: [1] | [2] | [3] | [4] | [5] | [6] | [7] | [8]

O=Cc1cccc(Oc2ccccc2)c1
inactive: [2] | [3] | [4] | [5] | [6] | [7] | [8]
active: [1] 5.07 µM

CCNc1nc(NC(C)(C)C)nc(SC)n1
active: [3] 20 µM | [4] 20 µM | [6] 20 µM
inactive: [1] | [2] | [5] | [7] | [8]

CCCCCCCCC(=O)NCc1ccc(O)c(OC)c1
inactive: [1] | [2] | [3] | [4] | [5] | [6] | [7] | [8]

BrCCBr
inactive: [1] | [2] | [3] | [4] | [5] | [6] | [7] | [8]

CCCCC(CC)CO[N+](=O)[O-] (stereo unspecified)
inactive: [1] | [2] | [3] | [4] | [5] | [6] | [7] | [8]

O=S(=O)(c1ccc(Cl)cc1)c1ccc(Cl)cc1
inactive: [1] | [2] | [3] | [4] | [5] | [6] | [7] | [8]

ClC(Cl)=C(Cl)C(Cl)=C(Cl)Cl
inactive: [2] | [3] | [4] | [9] | [6] | [8]
active: [1] 11.8 µM | [5] 29.7 µM | [7] 3.97 µM

COP(=S)(OC)Oc1ccc(Sc2ccc(OP(=S)(OC)OC)cc2)cc1
active: [5] 28.7 µM | [7] 27.4 µM
inactive: [1] | [2] | [3] | [4] | [6] | [8]

O=C(OC1CCCCC1)c1ccccc1C(=O)OC1CCCCC1
active: [1] 28.3 µM | [2] 20.9 µM | [3] 32.1 µM | [4] 20.9 µM | [5] 13 µM | [6] 30.8 µM | [7] 12.5 µM | [8] 30.9 µM

ClC1=C(Cl)[C@]2(Cl)[C@H]3[C@H]([C@H]4C=C[C@H]3C4)[C@@]1(Cl)C2(Cl)Cl
inactive: [5] | [8]
active: [1] 20 µM | [2] 24.4 µM | [3] 33.1 µM | [4] 3.97 µM | [6] 27 µM | [7] 8.66 µM

O=C(O)C(F)(F)C(F)(F)C(F)(F)C(F)(F)C(F)(F)C(F)(F)F
inactive: [1] | [2] | [3] | [4] | [5] | [10] | [11] | [6] | [7] | [8] | [12] | [13] | [14]
